Inconclusive results are not listed. Calls of active or inactive are those of the source. Calls come from the whole dose curve; as a rule, active = well fitted cell-killing curve with a large enough effect; inconclusive = small, poorly fitted or top-dose-only effect, or effect the other way; inactive = no such curve, though single readings can be large or run the other way.
Tested on: PA-1
Test: Confirmatory qHTS for gynecologic anti-cancer compounds from libraries of approved drugs and bioactive compounds; note: nearly all actives have a fitted effect of over 55% in size
Details: gynecologic cancer cell panel viability, ATPlite luminescence, 48 h; series mostly up to 57.6 µM
How it was run: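 1,000 cells/well; 16 h pre-incubation 37 C, 5% CO2; pin-transferred cpd in DMSO, 11 conc (1:3), 57.5 uM–0.977 nM; 48 h; ATPlite, 15 min RT; luminescence → IC50.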
Potency is the fitted concentration of half-maximal effect.

CC(C)(C)C(=O)OCOP(=O)(COCCn1cnc2c(N)ncnc21)OCOC(=O)C(C)(C)C
Potency: 6.85 µM (active)

Cc1csc(NC(=O)c2sc3nc4c(c(C(F)(F)F)c3c2N)CCC4)n1
Potency: 3.43 µM (active)

Cc1cc(CN2CCN(c3c(Br)cnc4nc(-c5ccc(N6CCN(C)CC6)cc5)[nH]c34)CC2)no1
Potency: 17.2 µM (active)

CNC(=O)c1ccccc1Nc1nc(Nc2ccc(N3CCOCC3)cc2OC)ncc1Cl
Potency: 1.72 µM (active)

OCCNC1CCCc2c1[nH]c1ccc(-c3ccccc3)cc21 (stereo not given)
Potency: 27.3 µM (active)

CCc1cccc(CC)c1NC(=O)N1Cc2[nH]nc(NC(=O)c3ccc(N4CCN(C)CC4)cc3)c2C1
Potency: 2.43 µM (active)

Cc1cc(Nc2nc(N[C@@H](C)c3ncc(F)cn3)ncc2Cl)n[nH]1
Potency: 3.85 µM (active)

CC(C)CC(=O)Nc1n[nH]c2c1CN(C(=O)C1CCN(C)CC1)C2(C)C
Potency: 0.172 µM (active)

O=c1[nH]c(=O)n([C@H]2C[C@H](O)[C@@H](CO)O2)cc1Br
Potency: inactive

Nc1ccc(-c2ccc3ncc4ccc(=O)n(-c5cccc(C(F)(F)F)c5)c4c3c2)cn1
Potency: 0.863 µM (active)

— PubChem BioAssay AID1345085 (National Center for Advancing Translational Sciences (NCATS), 2018)
